Measured values reported in the supplement of paper PMC10849652.
Of roughly 7,900 targets only a part is listed; those with a hit were picked by preference. About 0.6% of all pairs of compound and target were hits. Unmarked numbers belong to inactive results.

Experiments:
Assay in all cases: log2 fold change, soluble protein after heating vs DMSO (PISA); higher = thermal stabilisation; K562 cells, 10 uM, 30 min; active = over 0.2 and 3.5 SD of the protein, either way, in both replicates (recomputed)
[1] = compound: CC[C@@H]1C(=O)N(C)c2cnc(Nc3ccc(C(=O)NC4CCN(C)CC4)cc3OC)nc2N1C1CCCC1
Summary of the method: (§1)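 Values are thermal stability changes relative to control samples and are taken from duplicates. They are stated as log2 fold changes. Before quantification by TMTpro 16plex LC-MS/MS with equalised channel sums, K562 cells at 2×10^6 cells/mL were treated with 10 μM compound for 30 min, heated in aliquots for 3 min across 48°C-58°C, pooled, extracted in PBS with 0.5% NP-40 at 4°C, and centrifuged at 21,000xg for 90 min to give the soluble supernatant.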

volasertib = compound: CC[C@@H]1C(=O)N(C)c2cnc(Nc3ccc(C(=O)N[C@H]4CC[C@H](N5CCN(CC6CC6)CC5)CC4)cc3OC)nc2N1C(C)C [volasertib]
Summary of the method: as §1

[2] = compound: CC[C@H](C)N1C=C(C2=C(C=C(C=C21)C3=CN=C(C=C3)N4CCNCC4)C(=O)NCC5=C(C=C(NC5=O)C)C)C
Summary of the method: as §1

epoxomicin = compound: CC[C@H](C)[C@@H](C(=O)N[C@@H]([C@@H](C)O)C(=O)N[C@@H](CC(C)C)C(=O)[C@]1(CO1)C)NC(=O)[C@H]([C@@H](C)CC)N(C)C(=O)C [epoxomicin]
Summary of the method: as §1

[3] = compound: CCn1c(C(=O)N(C2CC2)C2CC2)cc2c3c(ncn3C)c(Nc3cc(C)n(C)n3)nc21
Summary of the method: as §1

[4] = compound: CCn1cc(-c2ccnc3[nH]c(-c4cccc(CN(C)C)c4)cc23)c(-c2ccc(NC(=O)N(C)C)cc2)n1
Summary of the method: as §1

[5] = compound: CN(C)CC(=O)Nc1ccc2[nH]c(=O)c3ccccc3c2c1
Summary of the method: as §1

rosiglitazone = compound: CN(CCOC1=CC=C(C=C1)C[C@H]2C(=O)NC(=O)S2)C3=CC=CC=N3 (racemic) [rosiglitazone]
Summary of the method: as §1

[6] = compound: CN1C2=C(C3=C1C(=O)N(N=C3)CC4=CC(=CC=C4)N)SC(=C2)S(=O)C
Summary of the method: as §1

[7] = compound: CN1CCC(CNc2ccc3ncc(-c4cccc(OC(F)(F)F)c4)n3n2)CC1
Summary of the method: as §1

UniProt P07910, sequence (P07910 whole entry, looked up): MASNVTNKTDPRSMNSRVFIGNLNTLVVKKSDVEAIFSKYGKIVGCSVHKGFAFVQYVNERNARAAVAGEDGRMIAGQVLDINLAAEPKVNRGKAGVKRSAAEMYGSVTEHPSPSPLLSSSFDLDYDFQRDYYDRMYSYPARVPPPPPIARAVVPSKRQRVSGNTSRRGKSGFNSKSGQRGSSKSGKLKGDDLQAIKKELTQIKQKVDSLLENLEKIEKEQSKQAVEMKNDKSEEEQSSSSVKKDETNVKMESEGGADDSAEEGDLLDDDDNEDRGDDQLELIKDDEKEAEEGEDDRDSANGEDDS
UniProt Q02790, sequence (Q02790 whole entry, looked up): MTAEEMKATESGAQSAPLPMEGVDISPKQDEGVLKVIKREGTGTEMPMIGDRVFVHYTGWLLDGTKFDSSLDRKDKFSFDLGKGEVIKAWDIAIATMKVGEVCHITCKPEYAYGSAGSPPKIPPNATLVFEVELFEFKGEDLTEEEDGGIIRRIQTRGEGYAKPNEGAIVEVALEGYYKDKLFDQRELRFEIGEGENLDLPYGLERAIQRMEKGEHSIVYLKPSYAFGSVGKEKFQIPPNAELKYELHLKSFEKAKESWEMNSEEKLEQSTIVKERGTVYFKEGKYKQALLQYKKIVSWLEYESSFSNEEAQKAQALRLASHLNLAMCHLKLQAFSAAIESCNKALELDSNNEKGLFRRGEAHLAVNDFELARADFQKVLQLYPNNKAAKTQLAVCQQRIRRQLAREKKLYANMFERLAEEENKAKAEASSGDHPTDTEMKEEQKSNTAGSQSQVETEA
UniProt Q9Y5Q8, sequence (Q9Y5Q8 whole entry, looked up): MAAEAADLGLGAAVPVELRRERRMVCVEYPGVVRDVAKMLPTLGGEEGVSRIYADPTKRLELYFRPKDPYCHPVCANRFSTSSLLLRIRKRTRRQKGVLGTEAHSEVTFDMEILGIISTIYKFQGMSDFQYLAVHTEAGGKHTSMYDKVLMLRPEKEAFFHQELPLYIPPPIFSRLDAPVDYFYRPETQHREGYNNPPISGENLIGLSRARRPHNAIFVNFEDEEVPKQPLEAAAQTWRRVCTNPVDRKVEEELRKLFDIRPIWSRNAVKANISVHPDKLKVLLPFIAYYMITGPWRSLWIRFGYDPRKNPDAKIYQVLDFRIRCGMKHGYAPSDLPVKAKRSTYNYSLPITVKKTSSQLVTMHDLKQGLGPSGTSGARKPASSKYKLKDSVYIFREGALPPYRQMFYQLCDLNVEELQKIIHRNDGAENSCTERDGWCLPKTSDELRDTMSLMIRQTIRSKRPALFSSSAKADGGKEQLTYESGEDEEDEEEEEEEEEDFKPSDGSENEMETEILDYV
UniProt Q86VQ1, sequence (Q86VQ1 whole entry, looked up): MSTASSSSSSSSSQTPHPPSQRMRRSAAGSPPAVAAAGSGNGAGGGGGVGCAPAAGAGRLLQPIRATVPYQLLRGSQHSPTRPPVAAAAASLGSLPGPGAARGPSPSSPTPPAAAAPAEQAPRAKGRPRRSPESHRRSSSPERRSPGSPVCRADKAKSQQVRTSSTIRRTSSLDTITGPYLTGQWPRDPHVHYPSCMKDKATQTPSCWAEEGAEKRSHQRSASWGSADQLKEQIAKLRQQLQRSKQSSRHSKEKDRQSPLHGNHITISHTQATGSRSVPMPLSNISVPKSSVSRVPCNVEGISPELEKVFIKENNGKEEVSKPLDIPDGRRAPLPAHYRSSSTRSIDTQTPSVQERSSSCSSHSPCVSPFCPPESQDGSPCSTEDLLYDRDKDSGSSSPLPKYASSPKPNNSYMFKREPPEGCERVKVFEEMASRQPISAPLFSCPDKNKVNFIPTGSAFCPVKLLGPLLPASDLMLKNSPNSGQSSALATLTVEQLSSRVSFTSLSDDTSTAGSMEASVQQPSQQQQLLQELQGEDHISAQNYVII
UniProt Q92664, sequence (Q92664 whole entry, looked up): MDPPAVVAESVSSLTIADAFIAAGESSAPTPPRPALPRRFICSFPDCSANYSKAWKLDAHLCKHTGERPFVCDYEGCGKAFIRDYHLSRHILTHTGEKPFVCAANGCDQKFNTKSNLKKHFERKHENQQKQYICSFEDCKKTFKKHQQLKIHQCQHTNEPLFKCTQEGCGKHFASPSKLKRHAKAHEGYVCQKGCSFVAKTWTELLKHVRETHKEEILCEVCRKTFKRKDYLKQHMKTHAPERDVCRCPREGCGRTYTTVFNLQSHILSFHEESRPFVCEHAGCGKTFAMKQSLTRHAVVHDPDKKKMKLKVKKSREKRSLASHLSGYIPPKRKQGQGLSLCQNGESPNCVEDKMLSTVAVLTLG
UniProt P00367, sequence (P00367 whole entry, looked up): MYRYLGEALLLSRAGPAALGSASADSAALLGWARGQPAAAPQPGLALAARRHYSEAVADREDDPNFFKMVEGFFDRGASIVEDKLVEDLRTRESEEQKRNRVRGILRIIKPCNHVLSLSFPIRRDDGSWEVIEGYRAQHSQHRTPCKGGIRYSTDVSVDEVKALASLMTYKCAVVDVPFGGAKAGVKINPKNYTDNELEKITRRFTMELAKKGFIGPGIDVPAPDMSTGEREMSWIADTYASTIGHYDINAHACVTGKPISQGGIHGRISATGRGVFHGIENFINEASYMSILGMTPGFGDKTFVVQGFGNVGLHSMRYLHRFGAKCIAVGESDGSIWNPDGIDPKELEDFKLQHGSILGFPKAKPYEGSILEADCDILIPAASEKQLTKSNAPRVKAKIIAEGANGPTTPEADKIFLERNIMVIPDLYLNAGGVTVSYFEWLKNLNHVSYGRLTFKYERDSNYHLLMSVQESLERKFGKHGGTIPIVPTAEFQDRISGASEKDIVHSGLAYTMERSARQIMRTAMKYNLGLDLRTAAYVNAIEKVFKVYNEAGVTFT
UniProt P22830, sequence (P22830 whole entry, looked up): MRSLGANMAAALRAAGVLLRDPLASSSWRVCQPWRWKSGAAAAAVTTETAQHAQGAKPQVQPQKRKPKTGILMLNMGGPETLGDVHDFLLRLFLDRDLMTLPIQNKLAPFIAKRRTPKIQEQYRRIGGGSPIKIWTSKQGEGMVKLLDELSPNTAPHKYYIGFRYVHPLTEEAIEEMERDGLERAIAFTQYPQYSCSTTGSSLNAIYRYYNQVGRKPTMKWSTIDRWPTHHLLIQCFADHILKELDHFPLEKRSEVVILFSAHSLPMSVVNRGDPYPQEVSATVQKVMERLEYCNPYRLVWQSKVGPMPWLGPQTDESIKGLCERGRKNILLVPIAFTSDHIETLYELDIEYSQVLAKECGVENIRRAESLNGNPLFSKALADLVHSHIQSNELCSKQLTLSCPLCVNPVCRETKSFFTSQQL
UniProt O76003, sequence (O76003 whole entry, looked up): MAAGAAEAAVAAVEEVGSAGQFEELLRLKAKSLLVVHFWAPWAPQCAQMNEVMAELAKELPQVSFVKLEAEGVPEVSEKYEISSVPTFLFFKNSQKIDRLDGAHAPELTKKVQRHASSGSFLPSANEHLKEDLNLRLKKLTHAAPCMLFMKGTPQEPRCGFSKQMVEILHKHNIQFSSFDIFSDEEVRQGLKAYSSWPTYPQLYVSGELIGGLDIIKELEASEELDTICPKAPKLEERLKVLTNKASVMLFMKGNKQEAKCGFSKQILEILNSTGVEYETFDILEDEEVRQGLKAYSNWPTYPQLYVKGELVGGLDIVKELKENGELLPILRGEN
UniProt Q96HJ9, sequence (Q96HJ9 whole entry, looked up): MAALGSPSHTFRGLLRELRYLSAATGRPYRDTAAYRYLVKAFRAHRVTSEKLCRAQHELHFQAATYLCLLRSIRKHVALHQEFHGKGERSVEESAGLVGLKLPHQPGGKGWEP
UniProt P15260, sequence (P15260 whole entry, looked up): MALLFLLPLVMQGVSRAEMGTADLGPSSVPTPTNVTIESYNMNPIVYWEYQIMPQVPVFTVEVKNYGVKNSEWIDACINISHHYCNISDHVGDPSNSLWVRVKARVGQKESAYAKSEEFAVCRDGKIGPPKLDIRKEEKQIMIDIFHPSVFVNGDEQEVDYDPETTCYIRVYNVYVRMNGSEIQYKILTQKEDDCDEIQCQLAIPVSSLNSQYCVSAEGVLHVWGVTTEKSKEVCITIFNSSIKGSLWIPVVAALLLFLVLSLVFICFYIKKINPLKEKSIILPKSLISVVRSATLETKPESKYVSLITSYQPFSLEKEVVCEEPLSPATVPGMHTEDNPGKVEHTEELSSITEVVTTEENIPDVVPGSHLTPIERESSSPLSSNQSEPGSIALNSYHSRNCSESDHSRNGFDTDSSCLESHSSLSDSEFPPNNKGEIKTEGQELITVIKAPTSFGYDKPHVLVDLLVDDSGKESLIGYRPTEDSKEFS
UniProt P09105, sequence (P09105 whole entry, looked up): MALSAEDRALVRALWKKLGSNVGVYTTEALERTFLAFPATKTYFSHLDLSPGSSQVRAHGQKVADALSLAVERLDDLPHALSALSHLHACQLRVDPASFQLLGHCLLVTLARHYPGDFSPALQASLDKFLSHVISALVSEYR
UniProt Q7Z4Q2, sequence (Q7Z4Q2 whole entry, looked up): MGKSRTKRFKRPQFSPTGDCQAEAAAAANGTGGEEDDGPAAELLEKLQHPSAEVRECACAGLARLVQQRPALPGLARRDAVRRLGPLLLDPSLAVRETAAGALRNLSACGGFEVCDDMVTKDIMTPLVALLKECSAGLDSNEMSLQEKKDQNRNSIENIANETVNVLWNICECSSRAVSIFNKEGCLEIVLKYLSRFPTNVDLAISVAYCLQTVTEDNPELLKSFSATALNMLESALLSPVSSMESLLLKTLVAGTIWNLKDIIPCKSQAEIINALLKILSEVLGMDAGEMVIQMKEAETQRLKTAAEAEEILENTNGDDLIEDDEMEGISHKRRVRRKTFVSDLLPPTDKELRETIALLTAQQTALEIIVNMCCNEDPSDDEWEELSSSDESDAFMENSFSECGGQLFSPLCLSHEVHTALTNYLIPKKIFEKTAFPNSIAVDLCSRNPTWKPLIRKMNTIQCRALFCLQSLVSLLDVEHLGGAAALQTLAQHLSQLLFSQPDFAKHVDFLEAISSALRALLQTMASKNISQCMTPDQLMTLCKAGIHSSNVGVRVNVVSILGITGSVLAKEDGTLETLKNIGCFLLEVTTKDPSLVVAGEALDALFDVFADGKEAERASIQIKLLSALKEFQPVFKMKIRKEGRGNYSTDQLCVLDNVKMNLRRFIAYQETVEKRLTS

| Target | log2 fold change [1] | log2 fold change (volasertib) | log2 fold change [2] | log2 fold change (epoxomicin) | log2 fold change [3] | log2 fold change [4] | log2 fold change [5] | log2 fold change (rosiglitazone) | log2 fold change [6] | log2 fold change [7] |
| --- | --- | --- | --- | --- | --- | --- | --- | --- | --- | --- |
| FIS1 (UniProt Q9Y3D6) | 0.005 | 0.046 | -0.023 | -0.002 | 0.025 | 0.008 | 0.01 | 0.016 | -0.189 | -0.075 |
| FECH isoform 2 (UniProt P22830) | 0.399 | 0.368 | 0.037 | -0.088 | 0.251 | 0.203 | 0.001 | 0 | -0.123 | 0.163 |
| FBXO3 (UniProt Q9UK99) | 0.041 | 0.042 | 0.052 | 0.007 | 0.001 | -0.074 | -0.03 | 0.045 | 0.023 | -0.038 |
| GLS (UniProt O94925) | -0.271 | -0.366 (active) | 0.142 | 0.151 | -0.026 | -0.051 | 0.103 | 0.085 | -0.085 | -0.241 |
| GDPD1 (UniProt Q8N9F7) | 0.069 | 0.049 | -0.019 | 0.017 | -0.015 | -0.188 | 0.004 | 0.083 | -0.132 | 0.092 |
| GTF2H3 (UniProt Q13889) | 0.004 | -0.122 | 0.066 | -0.099 | -0.035 | 0.115 | 0.052 | -0.046 | 0.027 | -0.34 (active) |
| HEATR3 (UniProt Q7Z4Q2) | -0.308 | -0.36 (active) | 0.033 | 0.039 | -0.051 | 0.276 | 0.058 | 0.059 | 0.007 | -0.34 |
| GLRX3 (UniProt O76003) | -0.164 | -0.331 (active) | 0.066 | 0.018 | 0.027 | -0.025 | -0.011 | 0.014 | -0.03 | -0.03 |
| GPAT4 (UniProt Q86UL3) | -0.042 | -0.046 | -0.036 | 0.063 | -0.01 | -0.039 | 0.029 | 0.008 | -0.063 | 0.143 |
| GTF3A (UniProt Q92664) | -0.128 | -0.028 | 0.074 | -0.101 | -0.024 | -0.263 | 0.049 | 0.071 | 0.016 | -0.447 (active) |
| GLUD1 (UniProt P00367) | 0.146 | 0.25 | 0.034 | 0.024 | 0.126 | -0.054 | 0 | -0.007 | -0.128 | 0.102 |
| HNRNPK isoform 2 (UniProt P61978) | -0.143 | -0.271 (active) | 0.062 | 0.003 | -0.027 | -0.027 | 0 | 0.022 | -0.01 | -0.216 (active) |
| GTF3C4 (UniProt Q9UKN8) | -0.002 | -0.263 (active) | 0.001 | -0.001 | -0.003 | -0.003 | -0.024 | 0.012 | 0.007 | 0 |
| FBXO6 (UniProt Q9NRD1) | 0.683 (active) | 0.696 (active) | 0.096 | -0.029 | -0.037 | -0.038 | 0.036 | 0.006 | 0.005 | 0.366 (active) |
| GLA (UniProt P06280) | -0.449 (active) | -0.911 (active) | 0.002 | 0.026 | 0.016 | 0.03 | -0.001 | -0.07 | 0.005 | -0.535 (active) |
| FKBP4 (UniProt Q02790) | -0.066 | -0.136 | 0.07 | 0.033 | -0.01 | -0.051 | 0.019 | 0.042 | -0.04 | -0.119 |
| ICAM1 (UniProt P05362) | 0.155 | 0.078 | -0.028 | 0.008 | -0.02 | 0.012 | -0.039 | -0.002 | -0.073 | 0.223 (active) |
| HK2 (UniProt P52789) | -0.156 | -0.813 (active) | 0.086 | 0.049 | -0.127 | 0.016 | -0.001 | 0.032 | -0.028 | -0.038 |
| IFNGR1 (UniProt P15260) | 0.065 | 0.15 | -0.382 | 0.021 | -0.108 | 0.1 | -0.087 | -0.02 | 0.032 | 0.127 |
| GTF3C5 isoform 3 (UniProt Q9Y5Q8) | -0.188 | -0.157 | 0.213 | -0.011 | 0.029 | -0.034 | 0.078 | 0.017 | -0.025 | 0.03 |
| HIST2H2BF isoform 2 (UniProt Q5QNW6) | -0.043 | 0.153 | -0.079 | -0.243 | 0.017 | 0.231 | -0.22 | -0.055 | 0.398 | 0.084 |
| GTF2E2 (UniProt P29084) | -0.11 | -0.265 (active) | 0.105 | 0.099 | -0.036 | 0.001 | 0.069 | 0.017 | 0.027 | -0.103 |
| HNRNPC isoform 2 (UniProt P07910) | 0.238 | 0.276 | 0.017 | -0.423 | -0.19 | 0.147 | -0.151 | -0.129 | 0.467 | -0.067 |
| GLS isoform 3 (UniProt O94925) | -0.172 | -0.699 (active) | 0.126 | 0.152 | -0.017 | -0.055 | 0.069 | 0.046 | -0.039 | -0.364 |
| FBXO42 (UniProt Q6P3S6) | 0.093 | 0.011 | 0.028 | 0.056 | -0.031 | 0.002 | -0.019 | 0.027 | 0.032 | 0.021 |
| HBQ1 (UniProt P09105) | 0.01 | -0.014 | -0.005 | 0.375 (active) | 0.069 | -0.064 | 0.047 | 0.021 | -0.145 | 0.063 |
| FMC1 (UniProt Q96HJ9) | 0.04 | 0.102 | -0.039 | 0.059 | -0.102 | 0.046 | -0.057 | 0.044 | -0.01 | -0.02 |
| GOLGB1 isoform 2 (UniProt Q14789) | 0.009 | -0.17 | -0.052 | -0.185 | 0.082 | 0.05 | -0.061 | 0.004 | 0.148 | -0.009 |
| GLCCI1 (UniProt Q86VQ1) | -0.048 | 0.108 | 0.15 | -0.022 | 0.087 | 0.088 | -0.035 | -0.053 | -0.023 | -0.328 (active) |
| HBA1 (UniProt P69905) | 0.049 | -0.059 | -0.038 | 0.316 | 0.078 | -0.076 | 0.012 | 0.022 | -0.044 | 0.153 |
